LAP4 TOR yeast = modulators of LAP4-GFP expression in yeast, primary screen, S. cerevisiae, multiplex flow cytometry, MLPCN library. 320,000 compounds, 0.34% hits. GFP response vs DMSO, % at 10 µM. AID 2023, 2009. 3 h; median GFP as percent of DMSO wells;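 active means GFP response vs DMSO above a set limit, about the screen mean plus 3 SD, cut at about 150% in these data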
CIT2 TOR yeast = modulators of CIT2-GFP expression in yeast, primary screen, S. cerevisiae, GFP fusion, multiplex flow cytometry, MLPCN library. AID 2029, 2009. S. cerevisiae CIT2-GFP strain, 3 h; 100 means same as DMSO wells. 320,000 compounds, 0.065% hits. GFP response vs DMSO, % at 10 µM;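 active means GFP response relative to DMSO above a set limit, near the screen mean plus 3 SD, cut at about 150% in these data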;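 further: ratio of well median GFP fluorescence to mean of DMSO wells on the plate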
MEP2 TOR yeast = modulators of MEP2-GFP levels in yeast, primary screen, S. cerevisiae, multiplex flow cytometry, MLPCN library; GFP response vs DMSO, % at 10 µM; AID 2016, 2009; S. cerevisiae MEP2-GFP strain, 3 h; 100% = DMSO control level; 330,000 compounds, 0.51% hits;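 active means GFP response versus DMSO above a set limit, roughly screen mean plus 3 SD, cut at about 180% in these data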;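 further: median GFP fluorescence of the barcode-gated MEP2-GFP cells per well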
RPL19A TOR yeast = RPL19A-GFP expression modulators in yeast, primary screen, cell-based, S. cerevisiae, multiplex flow cytometry, MLPCN. 330,000 compounds, 0.3% hits. percent response vs DMSO, % at 10 µM. S. cerevisiae RPL19A-GFP strain, 3 h; stronger effect = lower value. AID 2025, 2009;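 active means percent response vs DMSO below 50%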;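 further: median channel GFP fluorescence of the barcoded RPL19A-GFP strain; lower means less RPL19A-GFP as with rapamycin TOR inhibition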
AGP1 TOR yeast = modulators of AGP1-GFP expression in yeast TOR pathway, primary screen, cell-based, multiplex flow cytometry, S. cerevisiae, MLPCN library; 3 h; GFP as percent of DMSO wells; GFP response vs DMSO, % at 10 µM; 320,000 compounds, 0.02% hits;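 active means GFP response relative to DMSO above a set limit, near screen average plus 3 SD, cut at about 150% in these data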;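 further: median GFP channel fluorescence of the gated AGP1 strain per well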
LAP4-GFP pick2 = LAP4-GFP expression modulators in yeast, confirmation, cell-based, second cherry pick, flow cytometry; 590 compounds, 20% hits; shares compounds with LAP4 TOR yeast; GFP response vs DMSO, % at 10 µM; S. cerevisiae LAP4-GFP strain, 3 h;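 active means GFP signal as percent of the solvent control above about 150%, meaning raised reporter expression, limit read from the data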
MEP2 cherry2 = modulators of MEP2-GFP levels in yeast, confirmation, S. cerevisiae, flow cytometry GFP, second cherry picks | shares compounds with LAP4 TOR yeast | S. cerevisiae MEP2-GFP strain, 3 h | GFP response vs DMSO, % at 10 µM | 590 compounds, 10% hits | AID 2622, 2010;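 active means GFP signal above 150% of the solvent control wells, that is a rise of more than half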;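 further: median channel GFP fluorescence of all gated yeast cells per well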
RPL19A-GFP pick2 = RPL19A-GFP modulators in TOR pathway yeast, confirmation, cell-based, S. cerevisiae, flow cytometry, second cherry pick. shares compounds with LAP4 TOR yeast. S. cerevisiae RPL19A-GFP strain, 3 h; stronger effect = lower value; 100% means same as DMSO wells. GFP response vs DMSO, % at 10 µM. 590 compounds, 3% hits. AID 2623, 2010;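 active means under 65% GFP response relative to DMSO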;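 further: median GFP channel fluorescence per well over the all cells gate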
CIT2 GFP CP2 = modulators of CIT2-GFP expression in yeast, confirmation, flow cytometry, second cherry pick, single plex | AID 2624, 2010 | GFP response vs DMSO, % at 10 µM | shares compounds with LAP4 TOR yeast | S. cerevisiae CIT2-GFP strain, 3 h; DMSO control wells read 100% | 590 compounds, 8% hits;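 active means GFP response vs DMSO above about 150%, limit read from the data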;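 further: median green fluorescence per well over all gated yeast cells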
AGP1-GFP pick2 = AGP1-GFP expression modulators, hit retest, confirmation, cell-based, flow cytometry, S. cerevisiae, cherry pick set 2; 590 tested, under 10 active; S. cerevisiae AGP1-GFP strain, 3 h; percent response vs DMSO, % at 10 µM; shares compounds with LAP4 TOR yeast;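 active means over 150 percent of DMSO response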;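 further: median GFP channel fluorescence over all cells without mother daughter split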
s288c autofluor = compound autofluorescence in yeast s288c, dose response, artefact control for yeast TOR pathway GFP screen, s288c strain. AID 2757, 2010. S. cerevisiae s288c, 520 nm autofluorescence, flow cytometry, 3 h; stronger effect = higher value; zero means same as solvent-only cells. shares compounds with LAP4 TOR yeast. 610 tested, under 10 active. fluorescence change (kMESF span) at 33 µM;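 active means fluorescence span over the dose series, or activity score, above about 33, limit read from the data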
s288c autofl DR = autofluorescence of compounds in yeast s288c, dose response, artefact control for yeast TOR pathway GFP screen, primary hits, KU SAR, s288c parental; shares compounds with LAP4 TOR yeast; S. cerevisiae s288c parental, compound autofluorescence, flow cytometry, 3 h; fluorescence change (span) at 33 µM; 110 tested, under 10 active;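 active means fluorescence change span, or the activity score built from it, above 25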
TORC1 bypass gr = wild-type yeast growth inhibition sparing TORC1 bypass cells, mechanism study for yeast TOR pathway GFP screen, BY4741 wild type, TORC1 bypass strain. shares compounds with LAP4 TOR yeast. S. cerevisiae BY4741 spot growth rating, 48-72 h; stronger effect = lower value. growth rating (0-3) at 30 µM. 120 tested, under 10 active. AID 504456, 2011;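 active means growth rating at most 1 for wild type yeast while the TORC1 bypass strain still grows fully, rated 3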
Large screens that a line does not name were inactive (follow-up assays come after a bar, where shown); [ ] = dose if it differs, or a comment. The list is not random: actives were taken first. Their share in the collection is about 0.93%.

Cc1ccc(NC(=O)c2cc(N3C(=O)C=CC3=O)ccc2N2CCOCC2)cc1Cl	LAP4 TOR yeast 153 | LAP4-GFP pick2 162 | MEP2 cherry2 183 | RPL19A-GFP pick2 inactive | CIT2 GFP CP2 inactive | AGP1-GFP pick2 inactive | s288c autofluor inactive | s288c autofl DR inactive | TORC1 bypass gr inactive
O=C1C2C3C=CC(CO)(O3)C2C(=O)N1c1ccccc1-c1ccccc1 (centres undefined)	LAP4 TOR yeast 193.9 | s288c autofluor inactive
O=C(CCc1nnc2ccc(N3CCCC3)nn12)Nc1cc(F)ccc1F	none
COc1ccccc1-c1nnc(SCC(=O)N2CCOCC2)n1-c1ccccc1	none
CCCCS(=O)(=O)/C=C\C=C/S(=O)(=O)CCCC	LAP4 TOR yeast 173 | LAP4-GFP pick2 214 | MEP2 cherry2 inactive | RPL19A-GFP pick2 inactive | CIT2 GFP CP2 inactive | AGP1-GFP pick2 inactive | s288c autofluor inactive
Cc1noc(C)c1C(=O)Nc1ccc(F)cc1	none
Nc1nc(Nc2cccc(F)c2)nc(NCCO)c1[N+](=O)[O-]	none
CCN1/C(=C/c2ccc3cc(C)ccc3[n+]2CC)Sc2ccc3sccc3c21	LAP4 TOR yeast 300, CIT2 TOR yeast 366, MEP2 TOR yeast 588 | s288c autofluor inactive
O=C(O)Cn1c(=O)c2c(c3ccccc31)CCC2	MEP2 TOR yeast 881 | LAP4-GFP pick2 inactive | MEP2 cherry2 inactive | RPL19A-GFP pick2 inactive | CIT2 GFP CP2 inactive | AGP1-GFP pick2 inactive
Cc1[nH][nH]c(=O)c1C(c1ccc(-c2ccc(Cl)c(Cl)c2)o1)c1c(C)[nH][nH]c1=O	LAP4 TOR yeast 217.2 | s288c autofluor inactive
Cc1[nH][nH]c(=O)c1C(c1ccccc1[N+](=O)[O-])C(C#N)C#N (centres undefined)	none
CCCCS(=O)(=O)/C=C\C1C2C=CC(C2)C1S(=O)(=O)CCCC (centres undefined)	none (no result: AGP1 TOR yeast)
CCOC(=O)C1=C(COC(=O)CC(C)c2ccccc2)NC(=O)NC1C (centres undefined)	none
CC1=NN(c2ccccc2)C(=O)C1C(c1ccccc1[N+](=O)[O-])C(C#N)C#N (centres undefined)	none (no result: LAP4 TOR yeast, CIT2 TOR yeast, MEP2 TOR yeast, RPL19A TOR yeast, AGP1 TOR yeast) | s288c autofl DR inactive | TORC1 bypass gr inactive
Cc1cc(Nc2cccc(F)c2)nc(NCc2ccccc2)n1	none
C=C(CC[C@@H](O)C(C)(C)O)[C@H]1CC[C@]2(C)[C@@H]1CCC1[C@@]3(C)CCC(=O)C(C)(C)C3CC[C@]12C (some centres undefined)	LAP4 TOR yeast 158 | LAP4-GFP pick2 inactive | MEP2 cherry2 inactive | RPL19A-GFP pick2 inactive | CIT2 GFP CP2 inactive | AGP1-GFP pick2 inactive
COc1ccc2c(c1OC)C(=O)N1C2SC[C@H]1C(=O)NC1CCCC1 (some centres undefined)	CIT2 TOR yeast inconclusive, RPL19A TOR yeast 6.8[may fluoresce violet], AGP1 TOR yeast inconclusive
O=C(Nc1ccc(O)cc1)C1CCCN1S(=O)(=O)c1ccc(F)cc1 (centres undefined)	MEP2 TOR yeast 195.5 | LAP4-GFP pick2 inactive | MEP2 cherry2 inactive | RPL19A-GFP pick2 inactive | CIT2 GFP CP2 inactive | AGP1-GFP pick2 inactive | s288c autofluor inactive
CC1=C/C(=N\OS(=O)(=O)c2ccccc2)C(C(C)C)=CC1=O	LAP4 TOR yeast 191.1 | LAP4-GFP pick2 172.3 | MEP2 cherry2 157.2 | RPL19A-GFP pick2 inactive | CIT2 GFP CP2 inactive | AGP1-GFP pick2 inactive | s288c autofluor inactive
CC(=O)c1ccc(N2CCN(C(=O)c3ccc(Br)cc3)CC2)c(F)c1	LAP4 TOR yeast 162 | s288c autofluor inactive | s288c autofl DR inactive | TORC1 bypass gr inactive
Cc1cc(Oc2ccccc2)nc(NCc2ccccc2)n1	none
O=C(NC1CCCC1)C(=O)N(c1ccccc1F)C(C(=O)NCC1CCCO1)c1cccs1 (centres undefined)	none
CC1=C(C)/C(=N\OS(=O)(=O)c2ccc(C)cc2)C=CC1=O	LAP4 TOR yeast 244.0 | LAP4-GFP pick2 159.6 | MEP2 cherry2 inactive | RPL19A-GFP pick2 inactive | CIT2 GFP CP2 152.7 | AGP1-GFP pick2 inactive | s288c autofluor inactive
Cc1nn(C)c(C)c1N1C(=O)c2cccc3c(Br)ccc(c23)C1=O	none | s288c autofluor inactive
CCOc1ccc2nc(N/C(N)=N/C(=S)Nc3ccc(C)c(C)c3)nc(C)c2c1	none
COc1ccc(N2C(=O)C(Cl)=C(Nc3c(C)n(C)n(-c4ccccc4)c3=O)C2=O)cc1	none | s288c autofluor inactive
Cc1cccc(OCC(=O)Nc2ccc3c(C)cc(=O)oc3c2)c1	none
Cc1ccc(C)c(/C=C/C(=O)c2ccccc(=O)c2O)c1	none | LAP4-GFP pick2 inactive | MEP2 cherry2 168 | RPL19A-GFP pick2 inactive | CIT2 GFP CP2 152 | AGP1-GFP pick2 inactive | s288c autofluor inactive
O=C(c1ccco1)N1CCN(c2ncnc3c(-c4ccc(Cl)cc4)nsc23)CC1	none
Cc1cccc(NC(=O)Nc2cc(C)on2)c1	LAP4 TOR yeast inconclusive, CIT2 TOR yeast inconclusive, MEP2 TOR yeast 242.0[may fluoresce violet], RPL19A TOR yeast 13.7[may fluoresce violet], AGP1 TOR yeast inconclusive

Screens: PubChem, NMMLSC
